Key:
[1] = system: Schistosoma mansoni schistosomula (LE); assay: XTT viability relative to DMSO control; higher = more viable (less active); conditions: 72 h; 10 µM
Experimental: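 XTT/PMS was then added for a further 24 h (72 h total) and A450 was read. % viability = (sample - heat-killed control)/(DMSO control - heat-killed control) x 100, from duplicate wells in two independent experiments.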

[2] = system: Schistosoma mansoni schistosomula (NMRI); assay: phenotypic severity score (0-4); higher = more antischistosomal effect, active = 2 or more; conditions: 10 µM
[3] = system: Schistosoma mansoni schistosomula (Liberian); assay: drug effect (1 - score/DMSO control score) (fraction); higher = more antischistosomal effect, active = 0.5 or more; extreme values may be limits of the assay; conditions: 10 µM
How it was run: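 Schistosomula of the Liberian strain of Schistosoma mansoni were mechanically transformed from cercariae, pre-incubated for at least 12 h, and placed at 50 per well in flat-bottom 96-well plates with Medium 199 containing 5% FCS. Compounds were tested in duplicate at 10 µM at 37 °C and 5% CO2, alongside wells holding 0.1% DMSO. Parasites were scored visually at 10× after 24, 48 and 72 h on a quarter-point scale running from 3 (normal) to 0 (dead). Drug effect came from the mean test-well score relative to the mean DMSO-well score, with negative values set to zero and plates accepted only when the DMSO wells averaged at least 2.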
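Wherever phenotypic severity score (0-4) is given: visual microscopic scoring of shape, motility and density changes versus 0.5% DMSO solvent controls, one point per descriptor, degeneracy or death scored 4, mean of duplicate wells.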

## COc1ccc(-c2cncc3ccc(C(=O)NCCCn4ccnc4)nc23)cc1
[1]
  XTT viability: 121%
[2]; 24 h
  phenotypic severity score: 1 (inactive)
[2]; 48 h
  phenotypic severity score: 0 (inactive)
[2]; 72 h
  phenotypic severity score: 0 (inactive)
[3]; 24 h
  drug effect: < 0 (inactive)
[3]; 48 h
  drug effect: 0.027 (inactive)
[3]; 72 h
  drug effect: 0.0303 (inactive)

## CC[P](CC)(CC)=[Au][S][C@H]1O[C@@H](COC(C)=O)[C@H](OC(C)=O)[C@@H](OC(C)=O)[C@@H]1OC(C)=O
[1]
  XTT viability: 203%
[2]; 24 h
  phenotypic severity score: 4 (active)
[2]; 48 h
  phenotypic severity score: 4 (active)
[2]; 72 h
  phenotypic severity score: 4 (active)
[3]; 24 h
  drug effect: 1 (active)
[3]; 48 h
  drug effect: 1 (active)
[3]; 72 h
  drug effect: 1 (active)

## COc1cc(C2=NCCN2)cc2cc(-c3ccc(C4=NCCN4)cc3)oc12
[1]
  XTT viability: 4.86%
[2]; 24 h
  phenotypic severity score: 0 (inactive)
[2]; 48 h
  phenotypic severity score: 0 (inactive)
[2]; 72 h
  phenotypic severity score: 0 (inactive)
[3]; 24 h
  drug effect: 0.1 (inactive)
[3]; 48 h
  drug effect: 0.027 (inactive)
[3]; 72 h
  drug effect: 0.0303 (inactive)

## O=C(Nc1nnc(-c2ccc(Cl)cc2)o1)c1cccc(C(F)(F)F)c1
[1]
  XTT viability: -9.98%
[2]; 24 h
  phenotypic severity score: 0 (inactive)
[2]; 48 h
  phenotypic severity score: 4 (active)
[2]; 72 h
  phenotypic severity score: 4 (active)
[3]; 24 h
  drug effect: 0.0909 (inactive)
[3]; 48 h
  drug effect: 0.25 (inactive)
[3]; 72 h
  drug effect: 0.945 (active)

## COc1cccc(-n2nnnc2S(=O)(=O)Cc2ccccc2)c1
[1]
  XTT viability: -7.15%
[2]; 24 h
  phenotypic severity score: 4 (active)
[2]; 48 h
  phenotypic severity score: 4 (active)
[2]; 72 h
  phenotypic severity score: 4 (active)
[3]; 24 h
  drug effect: 1 (active)
[3]; 48 h
  drug effect: 1 (active)
[3]; 72 h
  drug effect: 1 (active)

## CC1CS(=O)(=O)CCN1/N=C/c1ccc([N+](=O)[O-])o1 (stereo not drawn)
[1]
  XTT viability: 224%
[2]; 24 h
  phenotypic severity score: 0 (inactive)
[2]; 48 h
  phenotypic severity score: 0 (inactive)
[2]; 72 h
  phenotypic severity score: 0 (inactive)
[3]; 24 h
  drug effect: 0.3 (inactive)
[3]; 48 h
  drug effect: 0.278 (inactive)
[3]; 72 h
  drug effect: 0.625 (active)

## CCCCc1ccc(NC(=O)Nc2ccc(O[C@H]3CCCC[C@@H]3N(C)c3ccccc3)c(F)c2)cc1
[1]
  XTT viability: 33.7%
[2]; 24 h
  phenotypic severity score: 0 (inactive)
[2]; 48 h
  phenotypic severity score: 0 (inactive)
[2]; 72 h
  phenotypic severity score: 0 (inactive)
[3]; 24 h
  drug effect: 0.111 (inactive)
[3]; 48 h
  drug effect: 0.312 (inactive)
[3]; 72 h
  drug effect: 0.875 (active)

## COc1ccc(-c2nnc3ccc(-c4cccc(C(C)C)c4)cn23)cc1OC
[1]
  XTT viability: 14.7%
[2]; 24 h
  phenotypic severity score: 0 (inactive)
[2]; 48 h
  phenotypic severity score: 2 (active)
[2]; 72 h
  phenotypic severity score: 0 (inactive)
[3]; 24 h
  drug effect: 0.1 (inactive)
[3]; 48 h
  drug effect: 0.167 (inactive)
[3]; 72 h
  drug effect: 0.278 (inactive)

## O=C(NC1=NCCS1)c1sc2cc(F)ccc2c1Cl
[1]
  XTT viability: 81%
[2]; 24 h
  phenotypic severity score: 0 (inactive)
[2]; 48 h
  phenotypic severity score: 0 (inactive)
[2]; 72 h
  phenotypic severity score: 0 (inactive)
[3]; 24 h
  drug effect: 0.0909 (inactive)
[3]; 48 h
  drug effect: 0.1 (inactive)
[3]; 72 h
  drug effect: 0.0182 (inactive)

## CS(=O)(=O)N1CCC(Cn2nc(Cc3cccc4ccccc34)c3c(N)ncnc32)CC1
[1]
  XTT viability: 122%
[2]; 24 h
  phenotypic severity score: 0 (inactive)
[2]; 48 h
  phenotypic severity score: 0 (inactive)
[2]; 72 h
  phenotypic severity score: 0 (inactive)
[3]; 24 h
  drug effect: 0.1 (inactive)
[3]; 48 h
  drug effect: 0.568 (active)
[3]; 72 h
  drug effect: 0.636 (active)

## COc1ccccc1OCCCCn1c(C2CC2)nc2ccccc21
[1]
  XTT viability: 76%
[2]; 24 h
  phenotypic severity score: 0 (inactive)
[2]; 48 h
  phenotypic severity score: 0 (inactive)
[2]; 72 h
  phenotypic severity score: 0 (inactive)
[3]; 24 h
  drug effect: 0.136 (inactive)
[3]; 48 h
  drug effect: 0.2 (inactive)
[3]; 72 h
  drug effect: 0.182 (inactive)

## CN1CCN(c2nccc3[nH]c(-c4cccc(F)c4)cc23)CC1
[1]
  XTT viability: 66.3%
[2]; 24 h
  phenotypic severity score: 0 (inactive)
[2]; 48 h
  phenotypic severity score: 2 (active)
[2]; 72 h
  phenotypic severity score: 4 (active)
[3]; 24 h
  drug effect: 0.0909 (inactive)
[3]; 48 h
  drug effect: 0.1 (inactive)
[3]; 72 h
  drug effect: 0.158 (inactive)

## CCc1ccccc1-n1c(C)cn2c3c(=O)n(C(C(=O)OC)C(C)C)c(=O)n(C)c3nc12 (stereo not drawn)
[1]
  XTT viability: 108%
[2]; 24 h
  phenotypic severity score: 1 (inactive)
[2]; 48 h
  phenotypic severity score: 0 (inactive)
[2]; 72 h
  phenotypic severity score: 0 (inactive)
[3]; 24 h
  drug effect: 0.15 (inactive)
[3]; 48 h
  drug effect: 0.405 (inactive)
[3]; 72 h
  drug effect: 0.636 (active)

## Nc1ncnc2c1c(Cc1cccc3ccccc13)nn2CC1CCNCC1
[1]
  XTT viability: 96.2%
[2]; 24 h
  phenotypic severity score: 0 (inactive)
[2]; 48 h
  phenotypic severity score: 0 (inactive)
[2]; 72 h
  phenotypic severity score: 0 (inactive)
[3]; 24 h
  drug effect: < 0 (inactive)
[3]; 48 h
  drug effect: < 0 (inactive)
[3]; 72 h
  drug effect: < 0 (inactive)

## O=C(Nc1ccnc(-c2cccnc2)n1)c1cc(C(F)(F)F)cc(C(F)(F)F)c1
[1]
  XTT viability: 91%
[2]; 24 h
  phenotypic severity score: 0 (inactive)
[2]; 48 h
  phenotypic severity score: 0 (inactive)
[2]; 72 h
  phenotypic severity score: 0 (inactive)
[3]; 24 h
  drug effect: 0.1 (inactive)
[3]; 48 h
  drug effect: 0.0811 (inactive)
[3]; 72 h
  drug effect: 0.111 (inactive)

## COc1cc2ncnc(NC3CCN(Cc4ccccc4)CC3)c2cc1OC
[1]
  XTT viability: 86.5%
[2]; 24 h
  phenotypic severity score: 0 (inactive)
[2]; 48 h
  phenotypic severity score: 0 (inactive)
[2]; 72 h
  phenotypic severity score: 0 (inactive)
[3]; 24 h
  drug effect: 0.1 (inactive)
[3]; 48 h
  drug effect: 0.135 (inactive)
[3]; 72 h
  drug effect: 0.0556 (inactive)

## C[C@H](C(N)=O)N1CCCC[C@@H]1c1ccc(OCc2cccc(F)c2)cc1
[1]
  XTT viability: 88.1%
[2]; 24 h
  phenotypic severity score: 0 (inactive)
[2]; 48 h
  phenotypic severity score: 0 (inactive)
[2]; 72 h
  phenotypic severity score: 0 (inactive)
[3]; 24 h
  drug effect: 0.2 (inactive)
[3]; 48 h
  drug effect: 0.444 (inactive)
[3]; 72 h
  drug effect: 0.5 (active)

## CN1CCN(S(=O)(=O)c2ccc(-c3ccc4c(Nc5ncc(Cl)cn5)ccnc4c3)cc2)CC1
[1]
  XTT viability: 32.4%
[2]; 24 h
  phenotypic severity score: 2 (active)
[2]; 48 h
  phenotypic severity score: 4 (active)
[2]; 72 h
  phenotypic severity score: 4 (active)
[3]; 24 h
  drug effect: 0.6 (active)
[3]; 48 h
  drug effect: 0.611 (active)
[3]; 72 h
  drug effect: 0.625 (active)

## O=C(NC1CCCCC1)N1CCN(Cc2ccc3c(c2)OCO3)CC1
[1]
  XTT viability: 88.6%
[2]; 24 h
  phenotypic severity score: 0 (inactive)
[2]; 48 h
  phenotypic severity score: 0 (inactive)
[2]; 72 h
  phenotypic severity score: 0 (inactive)
[3]; 24 h
  drug effect: 0.0455 (inactive)
[3]; 48 h
  drug effect: 0.2 (inactive)
[3]; 72 h
  drug effect: 0.127 (inactive)
